# Source: PubChem BioAssay (NCATS)
# Records with an inconclusive call do not appear. Calls of active or inactive are those of the source. Unless noted, calls come from the whole dose curve; as a rule, active = well fitted curve in the direction sought with a large enough effect; inconclusive = small, poorly fitted or top-dose-only effect, or another doubt; inactive = no such curve, though single readings can be large; an effect the other way counts as inactive or inconclusive.
# What was measured:
# [1] = target: Lysosomal acid glucosylceramidase (Homo sapiens) (UniProt P04062); test: Glucocerebrosidase-p2 (AID 348; in the data active = potency below about 10 µM; note: potency is the fitted concentration of half-maximal effect); details: purified GBA, blue fluorogenic substrate, 40 min
# Method in brief: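 Compounds titrated from 0.6 nM upwards against 0.2 nM enzyme in pH 5.9 citric acid/KH2PO4, taurocholate, tween-20; blue fluorogenic substrate 80 uM, 40 min room temperature, stopped and read Ex 365/Em 440 for AC50.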
# [2] = AP1 Signaling Pathway (AID 357; active = well fitted curve in either direction with a large enough effect, not every such curve was filed as active; note: % is set by controls: 0 for no effect and ±100 for the full control effect); details: ME-180 AP-1-bla reporter, EGF-induced, beta-lactamase ratio, 5 h; at 7.69 µM (top of the series) unless noted
# Method in brief: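 ME-180 cells with beta-lactamase reporter under AP-1 response element, stimulated with EC50 EGF; compounds tested in titration series, 5 h at 37 °C. CCF4 substrate added 2.5 h at room temperature; 460/530 nm emission ratio gave %activity and AC50.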
# [3] = target: Cytochrome P450 1A2 (Homo sapiens) (UniProt P05177); test: p450-cyp1a2 (AID 410; calls by dose curve; note: potency is the fitted concentration of half-maximal effect)
# Method in brief: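 Inhibition was calculated relative to 57 uM furafylline (full inhibition). The reaction used human CYP1A2 at 20nM with Luciferin-ME at its Km, 100uM, driven by an NADPH-regenerating system for 60 min at room temperature.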
# [4] = NFAT Signaling Pathway (AID 444; active = well fitted curve in either direction with a large enough effect, not every such curve was filed as active;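 note: carbachol stimulus at about its EC50 of 1 µM final; % is set by controls: 0 for no effect and ±100 for the full control effect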); details: Jurkat NFAT-bla M1, carbachol, beta-lactamase ratio, 5 h; at 7.69 µM (top of the series) unless noted
# Method in brief: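 Jurkat cells carrying an NFAT-driven β-lactamase reporter and co-transfected muscarinic M1 receptor were treated with compound plus carbachol (1 uM final, an EC50 level) for 5 h at 37 °C. CCF4 loading followed for 1 h at RT; 460/530 nm ratio gave %activity.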
# [5] = Stat Signaling Pathway (AID 446; active = well fitted curve in either direction with a large enough effect, not every such curve was filed as active;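 note: ME-180 cervical cancer cells given 40 pM IL-6 alongside compound; SIE-controlled beta-lactamase reporter measured as 460/530 nm FRET emission ratio; % is set by controls: 0 for no effect and ±100 for the full control effect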); details: ME-180 (cervical carcinoma) SIE beta-lactamase reporter, IL-6 stimulated, 5 h; at 7.69 µM (top of the series) unless noted
# Method in brief: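 IL-6/STAT signaling read in ME-180 cells via an SIE beta-lactamase reporter. Stimulus was 40 pM IL-6 (its AC50) for 5 hrs, so both activation and inhibition register.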
# [6] = target: Glucocorticoid receptor (Homo sapiens) (UniProt P04150); test: GR-GFP Redistribution (AID 450;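 active = compounds whose dose series gives a full or clear partial fitted curve of increased nuclear translocation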; note: potency is the fitted concentration of half-maximal effect); details: U2OS GR-GFP nuclear translocation, laser cytometry, 2 h
# [7] = target: Glucocorticoid receptor (Homo sapiens) (UniProt P04150); test: GR-EFC Redistribution (AID 451; calls by dose curve; note: potency is the fitted concentration of half-maximal effect); details: CHO-K1 GR-EFC translocation, beta-gal luminescence, 2 h
# Method in brief: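 CHO-K1 cells stably expressing nuclear-localized β-gal enzyme acceptor and GR fused C-terminally to the enzyme donor fragment; ligand-driven nuclear translocation restores β-gal by complementation. Compounds titrated up to 46 uM final, 2 h at 37 °C; luminescence read.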
# [8] = target: Mitogen-activated protein kinase 10 (Mus musculus) (UniProt Q61831); test: JNK3 AlphaScreen Assay (AID 530; active = well fitted curve in either direction with a large enough effect, not every such curve was filed as active;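 note: kinase came from lysate of stimulated human HepG2 cells; signal reports phosphorylation of biotinylated GST-cJun 1-79 at Ser73 with 10 µM ATP; % is set by controls: 0 for no effect and ±100 for the full control effect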)
# Method in brief: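 JNK3 came from HepG2 lysates pre-activated with IL-1beta and TNF-alpha and phosphorylated biotinylated GST-cJun (1-79) at 10 uM ATP, pH 7.6, room temperature. Compounds were titrated. AlphaScreen signal used anti-phospho-cJun (Ser73) antibody.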
# [9] = target: 3',5'-cyclic-AMP phosphodiesterase 4B (Homo sapiens) (UniProt Q07343); test: qHTS Assay for Inhibitors of PDE-IV (AID 607; active = well fitted activation curve with a large enough effect in the main read-out, with a control signal flat, not every such curve was filed as active; note: % of control where 0% means no effect)
# Method in brief: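 Live HEK293 cells with a modified cyclic nucleotide-gated (CNG) channel report intracellular cAMP via membrane-potential dye fluorescence (ex 535/em 590 nm). Endogenous PDE-IV was targeted. Compounds were tested at up to 22.9 uM final; RO 20-1724 100 uM served as control.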
# [10] = qHTS Assay for Lipid Storage Modulators (AID 1519; calls by dose curve); details: Drosophila S3 cells, BODIPY lipid droplet/cell ratio, laser cytometry, cells loaded with oleic acid; for activity change, negative = inhibition: at 57.5 µM (top of the series)
# Method in brief: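 Cells seeded at 5,000 per well were treated with compounds over a concentration series and loaded with oleic acid (400 uM, as added). Lipid droplet fluorescence (488 nm excitation, 500-530 nm channel) was read by laser-scanning cytometry and normalized to 20 uM Triacsin C.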
# [11] = target: Dual specificity protein kinase CLK4 (Homo sapiens) (UniProt Q9HAZ1); test: qHTS Assay for Inhibitors of CDC-like Kinase 4 (Kinase-Glo Assay) (AID 1770); note: % is set by controls: 0 for no effect and ±100 for the full control effect; nearly all actives have a fitted effect of over 65% in size
# Method in brief: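 Readout: Kinase-Glo luminescence from ATP left after a 4.5 h room-temperature reaction of 25 nM Clk4 with 100 uM RS peptide and 1 uM ATP (final). Buffer: 25 mM Tris pH 7.5, 10 mM MgCl2.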
# [12] = target: Dual specificity protein kinase CLK4 (Homo sapiens) (UniProt Q9HAZ1); test: qHTS Assay for Inhibitors of CDC-like Kinase 4 (ADP-Glo Assay) (AID 1771); note: % is set by controls: 0 for no effect and ±100 for the full control effect; nearly all actives have a fitted effect of over 70% in size
# Method in brief: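 Kinase reaction: Clk4 at 25 nM, RS repeat peptide substrate at 100 uM, ATP at 1 uM, 1 hr, room temperature. Product ADP detected as luciferase signal via ADP-Glo.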
# [13] = target: Dual specificity protein kinase CLK4 (Homo sapiens) (UniProt Q9HAZ1); test: qHTS Assay for Inhibitors of CDC-like Kinase 4 (ADP-FP Assay) (AID 1795);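 note: recombinant human CLK4 phosphorylating RS repeat peptide at 1 µM ATP; % is set by controls: 0 for no effect and ±100 for the full control effect; nearly all actives have a fitted effect of over 60% in size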
# Method in brief: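 FP readout: Orange Transcreener ADP2 tracer (4 nM) plus ADP antibody, read after 30 min at room temperature. Kinase step: 6.25 nM Clk4, 100 uM RS peptide, 1 uM ATP, pH 7.5, 1 h.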
# [14] = target: Ubiquitin carboxyl-terminal hydrolase 1 (Homo sapiens) (UniProt O94782); test: Inhibitors of USP1/UAF1: Pilot qHTS (AID 504865);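 note: rhodamine fluorescence freed from ubiquitin-rhodamine substrate followed over time; top concentration of the series differs between compounds; % is set by controls: 0 for no effect and ±100 for the full control effect; nearly all actives have a fitted effect of over 35% in size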
# Method in brief: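 1nM USP1/UAF1 + cpd, 15 min RT; start w/ Ub-Rho 150nM final; kinetic FL 480/540 nm, 6 reads q60 s. Buffer 50mM HEPES pH 7.8, 0.5mM EDTA, 1mM TCEP, 0.01% Tween-20, 0.1 mg/ml BSA.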
# [15] = target: Cytochrome P450 3A4 (Homo sapiens) (UniProt P08684); test: qHTS Assay for Activators of Cytochrome P450 3A4 (AID 885); note: nearly all actives have a fitted effect of over 65% in size
# Method in brief: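 Quantitative HTS format: compounds preincubated with 20nM human CYP3A4 and Luciferin-PPXE substrate at KM, reaction started by NADPH regeneration, stopped after 60 min, luciferase luminescence read 20 min later.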
# [16] = target: Cytochrome P450 3A4 (Homo sapiens) (UniProt P08684); test: qHTS Assay for Inhibitors and Substrates of Cytochrome P450 3A4 (AID 884); note: nearly all actives have a fitted effect of over 50% in size; note: potency is the fitted concentration of half-maximal effect
# Method in brief: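 20 nM human CYP3A4 with 25 uM Luciferin-PPXE (at KM) in 200 mM KPO4, preincubated 10 min with compound; NADPH regeneration started a 60 min RT reaction. Luciferin detected by luminescence, normalized to 57 uM ketoconazole as full inhibition.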
# [17] = Confirmation and Secondary Assay for Modulators of Hemoglobin Beta Chain Splicing at IVS2 654 locus (AID 910);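 note: per-well total GFP intensity by laser scanning cytometry after 2-day treatment; % of control where 0% means no effect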
# Method in brief: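 HeLa cells stably carrying EGFP interrupted by mutant beta-globin IVS2-654 intron (CMV-driven) were treated with compound for 2 days at 37C; corrected splicing was scored as total peak GFP intensity per well (488 nm excitation, 500-520 nm emission).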
# [18] = Confirmation and Secondary Assay for Modulators of Hemoglobin Beta Chain Splicing at IVS2 705 locus (AID 930);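 note: HeLa cells stably expressing the EGFP-705 splicing reporter; GFP fluorescence per well restored by corrected splicing of the IVS2-705 intron in EGFP; % of control where 0% means no effect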
# Method in brief: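 Fluorescence gain (488 nm laser, 500-520 nm PMT) reflects restored correct splicing of a mutant IVS2-705 intron inside EGFP in stably transfected HeLa cells after 2-day compound treatment.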
# [19] = target: Rap guanine nucleotide exchange factor 3 (Homo sapiens) (UniProt O95398); test: Confirmatory qHTS for agonist of cAMP-regulated guanine nucleotide exchange factor 3 (EPAC1) (AID 1645881);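 note: EPAC1 catalysed release of BODIPY-GDP from Rap1B seen as fluorescence loss; 100% = effect of cAMP agonist control; nearly all actives have a fitted effect of over 75% in size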
# [20] = target: Rap guanine nucleotide exchange factor 4 (Homo sapiens) (UniProt Q8WZA2); test: Confirmatory qHTS for agonist of cAMP-regulated guanine nucleotide exchange factor 4 (EPAC2) (AID 1645884);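 note: nucleotide exchange releases bodipy-GDP from Rap1 and this lowers its fluorescence; % is set by controls: 0 for no effect and ±100 for the full control effect; nearly all actives have a fitted effect of over 65% in size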
# [21] = measured here: cell count channel max response
# [22] = measured here: lipid channel max response
# Sequence of Cytochrome P450 3A4 (Homo sapiens) (P08684 whole entry, looked up): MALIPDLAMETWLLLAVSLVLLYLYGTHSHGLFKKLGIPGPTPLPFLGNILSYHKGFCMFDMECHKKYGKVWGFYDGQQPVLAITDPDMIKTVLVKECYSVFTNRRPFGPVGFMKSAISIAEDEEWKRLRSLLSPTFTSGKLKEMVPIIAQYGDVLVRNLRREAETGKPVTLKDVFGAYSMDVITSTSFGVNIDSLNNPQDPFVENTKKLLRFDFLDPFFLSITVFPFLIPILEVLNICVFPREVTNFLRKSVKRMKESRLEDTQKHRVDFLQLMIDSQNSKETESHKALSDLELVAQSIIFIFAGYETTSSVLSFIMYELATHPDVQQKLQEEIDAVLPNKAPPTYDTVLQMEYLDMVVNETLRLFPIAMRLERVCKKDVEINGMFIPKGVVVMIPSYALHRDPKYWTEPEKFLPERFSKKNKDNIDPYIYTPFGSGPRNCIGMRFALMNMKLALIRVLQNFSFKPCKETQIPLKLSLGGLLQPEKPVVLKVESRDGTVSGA
# Sequence of Lysosomal acid glucosylceramidase (Homo sapiens) (P04062 whole entry, looked up): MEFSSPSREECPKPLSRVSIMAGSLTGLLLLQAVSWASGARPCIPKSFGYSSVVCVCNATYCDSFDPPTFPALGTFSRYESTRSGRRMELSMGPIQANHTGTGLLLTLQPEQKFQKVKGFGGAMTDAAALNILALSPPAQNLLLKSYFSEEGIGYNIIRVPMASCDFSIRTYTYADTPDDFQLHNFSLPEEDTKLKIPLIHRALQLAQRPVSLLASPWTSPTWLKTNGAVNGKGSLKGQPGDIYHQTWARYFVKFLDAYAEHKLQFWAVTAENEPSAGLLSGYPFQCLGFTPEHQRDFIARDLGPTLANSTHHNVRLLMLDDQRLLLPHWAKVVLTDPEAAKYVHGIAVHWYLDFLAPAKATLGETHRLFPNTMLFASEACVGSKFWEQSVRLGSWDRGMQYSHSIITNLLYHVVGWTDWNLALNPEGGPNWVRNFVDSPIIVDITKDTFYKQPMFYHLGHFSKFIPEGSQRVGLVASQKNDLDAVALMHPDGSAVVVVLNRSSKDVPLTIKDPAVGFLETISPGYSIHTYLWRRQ
# Sequence of Ubiquitin carboxyl-terminal hydrolase 1 (Homo sapiens) (O94782 whole entry, looked up): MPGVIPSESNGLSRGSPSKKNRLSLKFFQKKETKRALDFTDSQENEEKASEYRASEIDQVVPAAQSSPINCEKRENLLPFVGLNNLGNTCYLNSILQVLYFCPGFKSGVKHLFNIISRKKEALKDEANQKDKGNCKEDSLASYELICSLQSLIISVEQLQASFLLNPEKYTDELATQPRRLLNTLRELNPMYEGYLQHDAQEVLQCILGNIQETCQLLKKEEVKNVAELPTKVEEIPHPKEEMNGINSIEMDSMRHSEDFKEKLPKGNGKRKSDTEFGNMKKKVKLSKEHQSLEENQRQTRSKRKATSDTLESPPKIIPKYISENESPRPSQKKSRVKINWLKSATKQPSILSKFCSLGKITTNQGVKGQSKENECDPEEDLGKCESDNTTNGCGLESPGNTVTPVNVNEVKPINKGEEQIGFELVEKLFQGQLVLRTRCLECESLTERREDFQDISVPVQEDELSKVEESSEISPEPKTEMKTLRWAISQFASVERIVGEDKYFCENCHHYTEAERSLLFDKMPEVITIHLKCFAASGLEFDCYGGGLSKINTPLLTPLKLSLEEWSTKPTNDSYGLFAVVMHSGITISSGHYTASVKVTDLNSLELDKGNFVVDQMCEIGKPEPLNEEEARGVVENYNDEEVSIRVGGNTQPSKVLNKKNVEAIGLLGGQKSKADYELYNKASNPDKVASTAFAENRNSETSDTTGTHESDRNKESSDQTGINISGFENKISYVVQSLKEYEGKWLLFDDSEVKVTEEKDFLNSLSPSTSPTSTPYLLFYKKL
# Sequence of 3',5'-cyclic-AMP phosphodiesterase 4B (Homo sapiens) (Q07343 whole entry, looked up): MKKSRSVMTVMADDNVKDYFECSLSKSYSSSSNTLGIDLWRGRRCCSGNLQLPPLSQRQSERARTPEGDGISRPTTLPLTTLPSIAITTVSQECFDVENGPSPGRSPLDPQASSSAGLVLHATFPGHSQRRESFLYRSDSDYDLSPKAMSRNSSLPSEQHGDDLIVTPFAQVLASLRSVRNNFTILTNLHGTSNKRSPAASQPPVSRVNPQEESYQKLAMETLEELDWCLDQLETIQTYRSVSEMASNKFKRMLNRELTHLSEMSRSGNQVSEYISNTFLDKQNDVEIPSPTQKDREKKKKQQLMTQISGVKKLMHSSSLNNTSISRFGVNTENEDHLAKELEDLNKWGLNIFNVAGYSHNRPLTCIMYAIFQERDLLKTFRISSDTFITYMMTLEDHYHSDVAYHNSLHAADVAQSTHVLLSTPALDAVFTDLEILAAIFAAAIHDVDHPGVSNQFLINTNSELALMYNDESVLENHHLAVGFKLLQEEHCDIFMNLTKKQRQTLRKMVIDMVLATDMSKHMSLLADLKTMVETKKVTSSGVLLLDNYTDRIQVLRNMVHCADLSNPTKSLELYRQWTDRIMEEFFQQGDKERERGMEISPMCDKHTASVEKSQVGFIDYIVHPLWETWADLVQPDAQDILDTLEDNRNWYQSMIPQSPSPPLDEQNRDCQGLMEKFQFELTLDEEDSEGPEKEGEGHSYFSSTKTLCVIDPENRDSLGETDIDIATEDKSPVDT
# Sequence of Dual specificity protein kinase CLK4 (Homo sapiens) (Q9HAZ1 whole entry, looked up): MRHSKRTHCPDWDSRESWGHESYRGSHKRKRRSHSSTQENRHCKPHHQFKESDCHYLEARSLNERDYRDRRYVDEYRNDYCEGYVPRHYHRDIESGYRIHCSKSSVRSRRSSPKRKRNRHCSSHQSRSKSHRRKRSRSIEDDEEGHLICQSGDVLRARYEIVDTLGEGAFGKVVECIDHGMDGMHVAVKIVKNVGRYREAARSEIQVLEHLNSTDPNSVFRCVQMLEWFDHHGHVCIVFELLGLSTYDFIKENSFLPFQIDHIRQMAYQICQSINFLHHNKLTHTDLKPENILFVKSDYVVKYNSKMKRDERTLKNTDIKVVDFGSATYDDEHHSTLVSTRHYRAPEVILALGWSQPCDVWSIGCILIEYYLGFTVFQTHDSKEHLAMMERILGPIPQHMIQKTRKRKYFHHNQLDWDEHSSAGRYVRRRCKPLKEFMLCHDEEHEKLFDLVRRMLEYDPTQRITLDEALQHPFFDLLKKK
# Sequence of Glucocorticoid receptor (Homo sapiens) (P04150 whole entry, looked up, the tested form may be a part): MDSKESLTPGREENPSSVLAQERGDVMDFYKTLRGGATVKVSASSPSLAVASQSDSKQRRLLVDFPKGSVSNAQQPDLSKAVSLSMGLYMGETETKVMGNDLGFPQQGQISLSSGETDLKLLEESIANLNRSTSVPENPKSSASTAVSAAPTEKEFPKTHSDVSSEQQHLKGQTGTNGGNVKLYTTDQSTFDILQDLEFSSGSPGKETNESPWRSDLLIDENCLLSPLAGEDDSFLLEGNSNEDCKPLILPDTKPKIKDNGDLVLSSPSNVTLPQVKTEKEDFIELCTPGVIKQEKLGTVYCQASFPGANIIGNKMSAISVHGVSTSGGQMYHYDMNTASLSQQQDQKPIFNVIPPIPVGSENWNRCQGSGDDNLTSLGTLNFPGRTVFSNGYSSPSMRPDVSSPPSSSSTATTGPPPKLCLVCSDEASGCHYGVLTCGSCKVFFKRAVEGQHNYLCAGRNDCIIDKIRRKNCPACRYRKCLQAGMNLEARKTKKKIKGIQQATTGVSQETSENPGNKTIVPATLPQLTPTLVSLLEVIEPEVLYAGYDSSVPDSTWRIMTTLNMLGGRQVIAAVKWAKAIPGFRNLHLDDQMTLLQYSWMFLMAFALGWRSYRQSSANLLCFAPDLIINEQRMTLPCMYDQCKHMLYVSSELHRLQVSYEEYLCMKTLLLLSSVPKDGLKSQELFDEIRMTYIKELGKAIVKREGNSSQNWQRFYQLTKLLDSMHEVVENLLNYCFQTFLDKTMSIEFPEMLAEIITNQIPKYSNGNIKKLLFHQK
# Sequence of Cytochrome P450 1A2 (Homo sapiens) (P05177 whole entry, looked up): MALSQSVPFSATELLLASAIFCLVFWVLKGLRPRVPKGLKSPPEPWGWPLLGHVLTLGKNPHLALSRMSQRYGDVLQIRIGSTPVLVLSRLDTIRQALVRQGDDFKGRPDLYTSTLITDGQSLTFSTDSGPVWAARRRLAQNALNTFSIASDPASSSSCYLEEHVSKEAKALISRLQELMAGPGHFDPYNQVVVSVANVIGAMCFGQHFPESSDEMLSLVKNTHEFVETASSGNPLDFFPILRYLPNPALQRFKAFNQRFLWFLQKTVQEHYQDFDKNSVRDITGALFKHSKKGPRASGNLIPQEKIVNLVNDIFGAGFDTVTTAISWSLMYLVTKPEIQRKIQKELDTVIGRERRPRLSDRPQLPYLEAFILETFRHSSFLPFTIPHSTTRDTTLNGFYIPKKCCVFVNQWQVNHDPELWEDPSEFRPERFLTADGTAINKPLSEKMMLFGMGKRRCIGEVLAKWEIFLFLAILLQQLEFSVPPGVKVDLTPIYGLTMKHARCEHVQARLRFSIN
smiles,measurement,setting,value
CN1CCN(c2ncc3nc(-c4ccccc4)c(=O)n(C)c3n2)CC1,Potency,[1],> 11.4 µM (inactive)
same,"activity change, negative = inhibition",[2],19.6% (inactive)
same,Potency,[3],15.8 µM (active)
same,"activity change, negative = inhibition",[4],23.4% (inactive)
same,"activity, negative = inhibition",[5],20% (inactive)
same,Potency,[6],> 9.22 µM (inactive)
same,Potency,[7],> 46 µM (inactive)
same,Potency,[8],inactive
same,Potency,[9],inactive
same,"activity change, negative = inhibition",[10],4.64% (inactive)
same,max response,[10]; [21],14.1%
same,max response,[10]; [22],18.5%
same,Potency,[11],inactive
same,Potency,[12],inactive
same,Potency,[13],inactive
same,Potency,[14],inactive
CN1CCN(c2ncc3ncc(=O)n(Cc4ccc(F)cc4)c3n2)CC1,Potency,[1],> 11.4 µM (inactive)
same,"activity change, negative = inhibition",[2],-13.9% (inactive)
same,Potency,[3],25.1 µM (active)
same,"activity change, negative = inhibition",[4],-8.56% (inactive)
same,"activity, negative = inhibition",[5],-18.8% (inactive)
same,Potency,[6],> 9.22 µM (inactive)
same,Potency,[7],> 46 µM (inactive)
same,Potency,[8],inactive
same,Potency,[9],inactive
same,Potency,[15],inactive
same,"activity change, negative = inhibition",[10],2.71% (inactive)
same,max response,[10]; [21],5.89%
same,max response,[10]; [22],7.12%
same,Potency,[11],inactive
same,Potency,[12],inactive
same,Potency,[13],inactive
same,Potency,[14],inactive
CC(C)=CCC/C(C)=C/CC/C(C)=C/CC/C(C)=C/CC/C(C)=C/CC/C(C)=C/CC/C(C)=C/CC/C(C)=C/CC/C(C)=C/CO,Potency,[16],inactive
same,Potency,[17],inactive
same,outcome,[18],inactive
same,"activity change, negative = inhibition",[10],5.78% (inactive)
same,max response,[10]; [21],6.17%
same,max response,[10]; [22],20.4%
same,Potency,[14],inactive
COc1cccc(Cn2c(=O)c(CCc3ccccc3)nc3cnc(N4CCNCC4)nc32)c1,Potency,[1],> 11.4 µM (inactive)
same,"activity change, negative = inhibition",[2],4.19% (inactive)
same,Potency,[3],12.6 µM (active)
same,"activity change, negative = inhibition",[4],19.7% (inactive)
same,"activity, negative = inhibition",[5],-8.25% (inactive)
same,Potency,[6],> 9.22 µM (inactive)
same,Potency,[7],> 46 µM (inactive)
same,Potency,[8],inactive
same,Potency,[9],inactive
same,Potency,[15],inactive
same,"activity change, negative = inhibition",[10],3.32% (inactive)
same,max response,[10]; [21],9.35%
same,max response,[10]; [22],12.1%
same,Potency,[11],inactive
same,Potency,[12],inactive
same,Potency,[13],inactive
same,Potency,[14],inactive
CNC(=O)[C@H]1O[C@@H](n2cnc3c(N)ncnc32)[C@H](O)[C@H]1O,"activity change, negative = inhibition",[10],-1.94% (inactive)
same,max response,[10]; [21],-22.6%
same,max response,[10]; [22],-24.5%
COc1ccccc1CNc1ncncc1-c1ccccc1OC,Potency,[1],> 11.4 µM (inactive)
same,"activity change, negative = inhibition",[2],-8.41% (inactive)
same,"activity change, negative = inhibition",[4],-16.1% (inactive)
same,"activity, negative = inhibition",[5],-9.32% (inactive)
same,Potency,[6],> 46 µM (inactive)
same,Potency,[7],> 46 µM (inactive)
same,Potency,[8],inactive
same,Potency,[16],0.199 µM (active)
same,"activity change, negative = inhibition",[10],6.17% (inactive)
same,max response,[10]; [21],3.98%
same,max response,[10]; [22],9.74%
same,Potency,[14],inactive
same,Potency,[19],inactive
same,Potency,[20],inactive
COC(=O)CC1C2(C)CC34OC5(C)O[C@@]6(C7/C(=C(/OC)C(C)C)C(=O)OC(c8ccoc8)[C@@]7(C)C(OC(=O)C(C)C)C(OC)[C@]6(O5)[C@@]13C)C(OC)[C@]4(OC)C2OC(C)=O (stereo partly drawn),Potency,[16],2.51 µM (active)
same,Potency,[15],inactive
same,Potency,[17],inactive
same,outcome,[18],inactive
same,"activity change, negative = inhibition",[10],-17.5% (inactive)
same,max response,[10]; [21],1.3%
same,max response,[10]; [22],-14.4%
same,Potency,[19],inactive
same,Potency,[20],inactive
